Among all 200,000 compounds or so, about 18,000 (9%) were called active. No stated cut-off is given here; in the data, active means inhibition above about 50%; inactive means the rest. The sample as a whole holds a higher share of actives than the screen did.
assay: Leishmania major promastigote growth inhibition, primary screen (AID 1063); details: Leishmania major promastigotes, resazurin fluorescence viability; at 10 µM; active compounds read high;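 further: promastigotes grown with compound for 44 hours at 28 °C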

Structure (SMILES)	inhibition
CC(C)C(=O)Nc1cccc(NC(=S)NC(=O)C(c2ccccc2)c2ccccc2)c1	100% (active)
Cn1c(-c2sccc2OCc2cccc(C(F)(F)F)c2)n[nH]c1=S	14.1% (inactive)
Cc1cccc(C)c1NC(=O)CSc1ccc([N+](=O)[O-])cn1	-1.31% (inactive)
Cc1ccc(S(=O)(=O)N(C)C)cc1NC(=O)COC(=O)C1COc2ccccc2O1 (stereo not drawn)	4.18% (inactive)
Cc1ccc(NC(=S)N(CCN(C)C)Cc2cccs2)cc1C	23.8% (inactive)
CC(=O)NCCC(=O)Nc1nc(C)c(Cc2ccc3c(c2)OCO3)s1	55.9% (active)
CN(CC(=O)Nc1ccccc1F)CC(=O)Nc1ccccc1Br	-4.41% (inactive)
O=C(Nc1ccccc1)O/N=C1\CCCCC1c1ccc([N+](=O)[O-])cc1[N+](=O)[O-] (stereo not drawn)	99.6% (active)
S=C(Cc1ccc(Cl)cc1)N1CCOCC1	1.84% (inactive)
Cc1ccc(-c2nn(-c3cccc(F)c3)cc2CNCCc2ccncc2)o1	56.8% (active)
CCCC/S(C)=N/S(=O)(=O)c1ccc(C)cc1 (stereo not drawn)	-10.2% (inactive)
CC(=O)c1ccc(OCCN2CCOCC2)cc1	-0.55% (inactive)
CC(=O)Nc1ccc(S(=O)(=O)Nc2nc(-c3ccc(C(C)(C)C)cc3)cs2)cc1	6.97% (inactive)
CCC(c1nnnn1Cc1ccco1)N(CCc1ccccc1)Cc1cc2cccc(C)c2[nH]c1=O (stereo not drawn)	39.7% (inactive)
CCC(C)NCCOCCOc1ccc(Br)cc1C (stereo not drawn)	99% (active)
N=c1c2c3c(sc2ncn1N)CCCC3	-4.1% (inactive)
CC(C)C(O)C1CCN(Cc2nc(Cc3ccccc3Cl)no2)CC1 (stereo not drawn)	1.45% (inactive)
Cc1c(CN2CCCC(C(=O)c3cccc(Cl)c3)C2)c(=O)n(-c2ccccc2)n1C (stereo not drawn)	16.8% (inactive)
Cc1ccc(-n2[nH]c(C)c(/C=N/N3C(=O)c4cccc5cccc(c45)C3=O)c2=O)cc1	-6.15% (inactive)
O=C(c1cccc(C(=O)N2CCN(c3ccc(F)cc3)CC2)c1)N1CCN(c2ccc(F)cc2)CC1	-10.6% (inactive)
CCn1c(CNc2ccc(OC)cc2)nnc1SCC(=O)c1ccc(OC)cc1	70.5% (active)

Structure (SMILES)	inhibition
O=C(C1CCCO1)N1CCN(C(=S)NC2CC2)CC1 (stereo not drawn)	-5.96% (inactive)
CCCC(O)(c1ccc(OC)cc1)C(CN(C)C)c1ccccc1 (stereo not drawn)	-1.91% (inactive)
NC(=O)C1=C[C@H](c2csc3ccccc23)C[C@H](OCc2ccc(CO)cc2)O1	14.5% (inactive)
Cc1ccc2c(=O)oc(N(C)C)nc2c1	7.03% (inactive)
Cc1cccc(N=C2NC(=O)/C(=C/c3cn(C)c4ccccc34)S2)c1	10.8% (inactive)
CC(C)NC(=S)NN=C1CCCCCCCCCCC1	18.9% (inactive)
CCOc1ccccc1C1CC(c2cccc(NS(C)(=O)=O)c2)=NN1C(=O)c1ccccc1 (stereo not drawn)	2.04% (inactive)
CCOC(=O)CSc1nc2c(sc(=S)n2CCc2ccccc2)c(=O)n1Cc1ccco1	50.2% (active)
COc1ccccc1N(C)S(=O)(=O)c1ccc(Cl)c(C(=O)N2CCC(C(N)=O)CC2)c1	-3.28% (inactive)
C/C(=N\Nc1ncc(Cl)cc1Cl)c1cccs1	19% (inactive)
Fc1ccccc1COc1ccccc1CNCc1ccncc1	98.5% (active)
CCOC(=O)C1(C)NC(c2ccco2)C2C(=O)N(c3ccccc3)C(=O)C21 (stereo not drawn)	-8.75% (inactive)
O=C(CCNC(=O)c1ccc([N+](=O)[O-])cc1)Nc1ccccc1N1CCOCC1	7.58% (inactive)
CC(=O)NC(Cc1c[nH]c2ccccc12)C(=O)O (stereo not drawn)	-12.4% (inactive)
COc1cc2[nH]c(=S)n(Cc3ccc(F)cc3)c(=O)c2cc1OC	-5.46% (inactive)
CCOC(=O)c1cc2c(=O)n3ccccc3nc2n(CC(C)C)c1=NC(=O)c1c(-c2c(F)cccc2Cl)noc1C	98.8% (active)
O=C1CCCC2=C1C(c1ccccc1)n1c(s/c(=C/c3cccc(F)c3)c1=O)=N2 (stereo not drawn)	60.3% (active)
CCOc1ccc(-n2c(O)c(/C=N/Nc3nnc(C)c(=O)[nH]3)c3ccccc3c2=O)cc1	3.53% (inactive)
Cn1cc(CN2CCCCC2c2ccccn2)c(-c2ccc3c(c2)OCCO3)n1 (stereo not drawn)	-2.73% (inactive)
CSC1=N/C(=C\c2ccc3c(c2)OCO3)C(=O)S1	17.7% (inactive)
CCc1nnc(NC(=O)CCN(c2ccc(C)cc2)S(=O)(=O)c2ccccc2)s1	71.3% (active)

Structure (SMILES)	inhibition
Cc1nnc(SCC(=O)NCCOc2ccc(Cl)cc2)n1-c1ccccc1	-1.38% (inactive)
Cn1cnnc1Sc1ccc(CN2CCN(C3CCCC3)C(CCO)C2)o1 (stereo not drawn)	-0.44% (inactive)
O=C(O)CCCCOn1ccnc1	-5.36% (inactive)
CC(C)C(=O)Nc1ccc2oc(=O)ccc2c1	2.46% (inactive)
CCOc1cccc(SCc2noc(C(=O)NC(C)C)c2C(=O)O)c1	-11.1% (inactive)
Cc1cc(C)cc(NC(=S)NCCc2c[nH]c3ccccc23)c1	10.6% (inactive)
CC(C)=CCN1CCN(Cc2ccc(Oc3ncccn3)cc2)CC1CCO (stereo not drawn)	-0.29% (inactive)
CSc1ncccc1C(=O)OCc1ccc(Br)cc1	-1.11% (inactive)
O=C(O)C1CC=CCC1C(=O)Nc1ccccc1C(=O)N1CCN(c2ccccc2)CC1 (stereo not drawn)	-4.97% (inactive)
CC(C)(C)NC(=O)NC(=O)CN1CCC(Cc2ccccc2)CC1	-1.19% (inactive)
CCOC(=O)C1CCN(C(=O)/C=C/c2cc(OC)c(OC)c(OC)c2)CC1	55% (active)
Cc1cccc(N2CCC(NCc3c(C(=O)N4CCCCC4)nc4c(C)cccn34)CC2)c1	17.5% (inactive)
COc1cccc(CNn2cn[nH]c2=S)c1OCc1ccccc1	15.9% (inactive)
CC(NC(=O)c1cc(-c2ccccc2)on1)c1ccccc1 (stereo not drawn)	-7.18% (inactive)
CCOC(=O)c1sc2nc(C)nc(Nc3ccc(OC)c(OC)c3)c2c1C	-0.22% (inactive)
COc1ccc(C(=O)NNc2cc(C)nc(NNC(=O)c3ccc(OC)cc3)n2)cc1	-8.08% (inactive)
CC(C(=O)NCC1CCCCC1)N(C)Cc1cccc(Cl)c1 (stereo not drawn)	-1.13% (inactive)
COc1ccccc1NC(=O)c1cc(Cl)nnc1Cl	15.6% (inactive)
CC(=O)Nc1ccc(-c2csc(NC=C3C(=O)OC(C)(C)OC3=O)n2)cc1	0.56% (inactive)
COc1cc(SC)ccc1C(=O)Nc1cc(C)ccn1	25.5% (inactive)
S=C1SCN(CCN2CCOCC2)CN1Cc1ccccc1	86.7% (active)
